In PubChem BioAssay AID463115 (University of Pittsburgh Molecular Library Screening Center, 2010):
The campaign covered roughly 220,000 compounds. About 130 (0.059%) were called active. The sample holds actives, similar compounds and a random draw of the others, so the mix is not that of the screen. Values without a mark were called inactive. Cut-off read from the data, not from the text of the source: active = inhibition above about 25%; inactive = the rest.

Molecular target: Furin (Homo sapiens) (UniProt P09958)
Sequence (P09958 108-714 limits assumed): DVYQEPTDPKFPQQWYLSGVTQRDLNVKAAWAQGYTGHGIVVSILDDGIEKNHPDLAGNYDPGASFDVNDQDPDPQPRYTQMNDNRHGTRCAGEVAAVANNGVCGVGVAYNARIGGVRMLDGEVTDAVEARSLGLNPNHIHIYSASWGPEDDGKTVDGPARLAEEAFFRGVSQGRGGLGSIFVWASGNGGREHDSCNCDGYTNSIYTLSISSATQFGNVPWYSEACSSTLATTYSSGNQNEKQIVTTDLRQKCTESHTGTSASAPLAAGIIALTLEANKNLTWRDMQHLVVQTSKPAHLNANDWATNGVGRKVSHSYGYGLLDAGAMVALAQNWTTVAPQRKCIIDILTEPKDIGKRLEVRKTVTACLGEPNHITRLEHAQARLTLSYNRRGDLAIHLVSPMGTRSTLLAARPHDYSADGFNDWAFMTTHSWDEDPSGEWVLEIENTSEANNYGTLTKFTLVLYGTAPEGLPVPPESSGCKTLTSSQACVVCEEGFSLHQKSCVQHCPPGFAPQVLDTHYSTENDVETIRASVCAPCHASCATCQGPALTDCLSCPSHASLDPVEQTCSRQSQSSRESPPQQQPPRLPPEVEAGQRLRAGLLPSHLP
Experiment: human furin inhibitors, primary screen, biochemical, fluorescence intensity (AID 463115)
Settings: purified furin, fluorogenic substrate cleavage, active compounds read high; at 30 µM unless noted

Row | SMILES | inhibition
1 | Cc1cccc(-n2c(SCC(=O)Nc3cccc(S(=O)(=O)NC4=NCCCCC4)c3)nc3ccccc3c2=O)c1C | -12.8%
2 | Cn1c(SCC(=O)Nc2ccc(Cl)cc2)nc(O)cc1=O | -15%
3 | O=c1[nH]c(CCl)nc2cc(-c3ccc(Cl)cc3)sc12 | -0.616% [at 20 µM]
4 | O=C(Nc1ccccc1C(=O)N1CCOCC1)c1ccc(Cl)cc1 | -16.3%
5 | O=C1C=C(c2ccc(Cl)cc2)C(=O)N1Nc1ccccc1 | -9.42% [at 20 µM]
6 | CC(C)C(=O)NCc1cc(-c2ccc(Cl)cc2)no1 | 2.24%
7 | Cc1cc(NC(=O)CSc2nc3ccccc3n2CC(C)C)no1 | -16.9%
8 | C=CCOC(=O)C1=C(C)NC(C)=C(C(=O)OCC=C)C1c1cccs1 | -8.1% [at 20 µM]
9 | CC(Sc1nnc(Cc2ccc([N+](=O)[O-])cc2)o1)C(N)=O (stereo unspecified) | -20.4% [at 20 µM]
10 | O=C(NCc1cccnc1)Nc1cccc(NC(=O)NCc2cccnc2)c1F | -13.7%
11 | CC1(C)CC(=O)C(CC(=O)N2CCC(Cc3ccccc3)CC2)C(=O)C1 | -13%
12 | CC1=C[C@H]2Cc3cc(C)cc(C)c3S(=O)(=O)[C@@H]2C=C1 | -14.9%
13 | Oc1ccccc1N1CCN(C(=S)NCc2ccccc2)CC1 | -19.1%
14 | CCOC(=O)/C(C#N)=C\c1c(C)cc(C)c(COC(C)=O)c1C | -3.87% [at 20 µM]
15 | O=C(NCc1ccco1)C(=O)c1cn(CC(=O)N2CCCCCC2)c2ccccc12 | -16.3%
16 | Cc1ccccc1NC(=O)Nc1ccccc1N1CCCCC1 | -10.3%
17 | COc1ccc(CCNc2cc(C)nc3c(-c4ccc(Cl)cc4)c(C)nn23)cc1OC | 9.61%
18 | Nc1c(NCCc2ccccc2)c2ccccc2oc1=O | -0.514%
19 | O=C(c1cccc([N+](=O)[O-])c1)N1CCN(C(=O)c2ccco2)CC1 | -10.7%

Row | SMILES | inhibition
20 | CC(C)(C)c1nc2ccccc2c(=O)n1N1C(=O)c2ccccc2C1=O | -15.6% [at 20 µM]
21 | CC(C)(C)C(=O)OCc1nc(-c2ccc(O)c(O)c2)cs1 | -19.6%
22 | CCOC(=O)/C(=C\c1ccc([N+](=O)[O-])cc1)C(=O)c1cc(C(C)=O)c(Nc2ccccc2)s1 | -2.4%
23 | CCc1cc(C(=O)OC)c(NC(=O)CC2Sc3ccc(C(F)(F)F)cc3NC2=O)s1 (stereo unspecified) | -18.6%
24 | C=CCn1c(Cn2nnc3ccccc32)nnc1SCC(=O)N/N=C/c1cc(Br)cc(OC)c1O | 1.52% [at 20 µM]
25 | Clc1ccc(-c2nnc(-c3ccccc3)nc2N2CCSCC2)cc1 | -4.61% [at 20 µM]
26 | COc1cccc(/C=N/NC(=O)CNC(=O)c2ccc(S(=O)(=O)N3CCOCC3)cc2)c1OC | -9.37%
27 | CC(C)c1cc(C(N)=O)c(NC(=O)c2cccc(COc3ccc(Br)cc3)c2)s1 | -15.1% [at 20 µM]
28 | Cc1ccc(-n2nc3cc(C)c(NC(=O)c4cccnc4)cc3n2)cc1 | 34.8% [at 20 µM] (active)
29 | Cc1nc(CNS(=O)(=O)c2cc([N+](=O)[O-])ccc2C)cs1 | 10.1%
30 | COc1ccc(C(=O)Nc2c(Cl)cc(Cl)cc2C(=O)N2CCC(C)CC2)cc1 | -7.28%
31 | O=c1oc2ccccc2cc1-c1cn(-c2ccccc2)c(=S)[nH]1 | -34.3%
32 | COC(=O)/C=C/C(=O)NCc1ccco1 | -23.2% [at 20 µM]
33 | COc1ccc(NS(=O)(=O)c2ccc(Oc3c(C#N)cccc3C#N)cc2)cc1 | -15.9%
34 | CSCC[C@H](NC(=O)OC(C)(C)C)C(=O)N/N=C/c1cc2ccc(C)cc2nc1Cl | -14.1%
35 | Cc1ccc(N(C(=O)Cc2cccs2)C2C=CS(=O)(=O)C2)cc1Cl (stereo unspecified) | -2.17%
36 | CNC(=S)N/N=C/c1cn(Cc2ccc(C)cc2)c2ccccc12 | -4.13%
37 | NS(=O)(=O)c1ccc(NC(=O)COC(=O)c2ccco2)cc1 | -19.1%
38 | O=C1CCCc2nn(-c3ccccc3)nc21 | -13.3% [at 20 µM]

Row | SMILES | inhibition
39 | CC1CCCC(C)N1/N=C/c1ccccc1OC(F)F (stereo unspecified) | -34.3%
40 | Cc1oc(-c2ccccc2Cl)[n+]([O-])c1C | -9.84% [at 20 µM]
41 | CSc1nnc(SCc2nc3sc(C(=O)O)c(C)c3c(=O)[nH]2)s1 | -6.65%
42 | CCCCNC(=O)OC(C)CNC(=O)OC (stereo unspecified) | -9.97% [at 20 µM]
43 | Cc1ccc(/C=C/C(=O)O)cc1S(=O)(=O)N1CCC(Cc2ccccc2)CC1 | -29.9%
44 | S=C(NN=C1CCN(Cc2ccccc2)CC1)NC1CCCCC1 | -25.8%
45 | CCC(C)(C)NC(=O)CN(C(=O)C(=O)Nc1ccc2c(c1)OCCO2)C(C)(C)CC | -14.5%
46 | O=C(/C=C/c1ccccc1)Nc1nnc(SCC(=O)c2ccc3ccccc3c2)s1 | -20.8%
47 | C#CCO[C@@H]1C[C@H](n2cnc3c(=O)[nH]c(NC(=O)C(C)C)nc32)O[C@@H]1CO | -9.33%
48 | COc1ccc(C(=O)NC(=S)Nc2ccc(Cl)cn2)cc1OC | -15.4%
49 | N#Cc1ccccc1NC(=O)COc1c(Br)cc(Br)c2cccnc12 | -14.7%
50 | Cn1c(SCC(=O)c2ccc(F)cc2)nnc1-c1ccccn1 | -22.4%
51 | CCCCc1ccc(NC(=S)N2CCCC(CO)C2)cc1 (stereo unspecified) | -6.03%
52 | OC(CNCC1CCCO1)Cn1c2ccc(Br)cc2c2cc(Br)ccc21 (stereo unspecified) | 31.4% [at 20 µM] (active)
53 | CCO[C@H]1OC(C(=O)N2CCCCCCC2)=C[C@@H](c2ccc(C(F)(F)F)cc2)[C@@H]1CCCO | -28%
54 | CC(=O)NC(C)c1nc2ccccc2n1Cc1ccccc1F (stereo unspecified) | 29.1% [at 20 µM] (active)
55 | NC(N)=NCCCc1cn(CC(=O)N2CCNCC2)nn1 | -18.6%
56 | C/C=C/C(=O)Nc1ccc(N2CCN(c3ccc(C(F)(F)F)cn3)CC2)nc1 | -27.8%
